Assays:
Assay in all cases: log2 ratio of Biotin-Ahx-Ub-VS probe labelling (fragment/DMSO); higher = less target engagement (more negative = stronger competition), active = hit call of the paper (q ≤ 0.05, log2 ratio ≤ -1)
Settings in all cases: compound concentration: 200 uM; treatment time: 3 h
USP34 = USP34 (UniProt Q70CQ2)
In short: (§1)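 The table lists average log2 ratios of fragment over vehicle, from an unpaired t-test on global-median-normalised Spectronaut label-free quantities. Proteins with ≥2 unique peptides were used. Samples were HEK293T lysate (495 µg) treated in triplicate with fragment at 200 µM or vehicle for 3 h, then with Biotin-Ahx-Ub-VS (0.5 µM final) for 1 h, with labelled DUBs NeutrAvidin-enriched and run by diaPASEF LC-MS/MS.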

USP36 = molecular target: T1, USP36 (UniProt Q9P275)
T1 sequence (whole entry): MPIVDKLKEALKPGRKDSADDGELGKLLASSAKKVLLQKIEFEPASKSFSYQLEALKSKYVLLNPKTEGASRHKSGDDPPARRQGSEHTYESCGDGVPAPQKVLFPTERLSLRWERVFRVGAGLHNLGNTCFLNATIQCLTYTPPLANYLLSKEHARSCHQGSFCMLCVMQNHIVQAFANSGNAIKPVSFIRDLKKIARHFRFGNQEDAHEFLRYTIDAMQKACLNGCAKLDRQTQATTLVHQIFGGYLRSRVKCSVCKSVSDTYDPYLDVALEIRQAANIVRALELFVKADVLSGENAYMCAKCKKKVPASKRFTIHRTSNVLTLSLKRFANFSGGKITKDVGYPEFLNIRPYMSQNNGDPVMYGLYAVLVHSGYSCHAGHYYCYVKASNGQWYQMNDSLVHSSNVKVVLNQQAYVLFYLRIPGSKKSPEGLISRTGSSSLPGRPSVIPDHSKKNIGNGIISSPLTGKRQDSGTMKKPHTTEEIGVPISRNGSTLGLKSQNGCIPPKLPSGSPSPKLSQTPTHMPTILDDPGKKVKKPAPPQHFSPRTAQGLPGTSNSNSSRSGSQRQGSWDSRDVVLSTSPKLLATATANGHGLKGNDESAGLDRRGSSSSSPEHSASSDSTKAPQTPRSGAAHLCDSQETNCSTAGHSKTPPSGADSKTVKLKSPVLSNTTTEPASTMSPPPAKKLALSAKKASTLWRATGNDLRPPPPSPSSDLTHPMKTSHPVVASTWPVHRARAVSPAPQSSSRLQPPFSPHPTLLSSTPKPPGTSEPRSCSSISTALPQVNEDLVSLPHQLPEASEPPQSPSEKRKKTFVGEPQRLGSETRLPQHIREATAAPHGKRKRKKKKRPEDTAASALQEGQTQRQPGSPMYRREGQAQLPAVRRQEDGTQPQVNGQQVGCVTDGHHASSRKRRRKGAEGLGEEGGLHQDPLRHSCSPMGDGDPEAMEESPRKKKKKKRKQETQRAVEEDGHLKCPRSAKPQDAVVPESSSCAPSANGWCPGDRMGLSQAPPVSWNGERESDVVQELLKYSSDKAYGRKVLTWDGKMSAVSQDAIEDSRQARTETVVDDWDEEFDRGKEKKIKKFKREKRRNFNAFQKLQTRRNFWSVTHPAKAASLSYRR
In short: as §1

USP38 = molecular target: T2, USP38 (UniProt Q8NB14)
T2 sequence (whole entry): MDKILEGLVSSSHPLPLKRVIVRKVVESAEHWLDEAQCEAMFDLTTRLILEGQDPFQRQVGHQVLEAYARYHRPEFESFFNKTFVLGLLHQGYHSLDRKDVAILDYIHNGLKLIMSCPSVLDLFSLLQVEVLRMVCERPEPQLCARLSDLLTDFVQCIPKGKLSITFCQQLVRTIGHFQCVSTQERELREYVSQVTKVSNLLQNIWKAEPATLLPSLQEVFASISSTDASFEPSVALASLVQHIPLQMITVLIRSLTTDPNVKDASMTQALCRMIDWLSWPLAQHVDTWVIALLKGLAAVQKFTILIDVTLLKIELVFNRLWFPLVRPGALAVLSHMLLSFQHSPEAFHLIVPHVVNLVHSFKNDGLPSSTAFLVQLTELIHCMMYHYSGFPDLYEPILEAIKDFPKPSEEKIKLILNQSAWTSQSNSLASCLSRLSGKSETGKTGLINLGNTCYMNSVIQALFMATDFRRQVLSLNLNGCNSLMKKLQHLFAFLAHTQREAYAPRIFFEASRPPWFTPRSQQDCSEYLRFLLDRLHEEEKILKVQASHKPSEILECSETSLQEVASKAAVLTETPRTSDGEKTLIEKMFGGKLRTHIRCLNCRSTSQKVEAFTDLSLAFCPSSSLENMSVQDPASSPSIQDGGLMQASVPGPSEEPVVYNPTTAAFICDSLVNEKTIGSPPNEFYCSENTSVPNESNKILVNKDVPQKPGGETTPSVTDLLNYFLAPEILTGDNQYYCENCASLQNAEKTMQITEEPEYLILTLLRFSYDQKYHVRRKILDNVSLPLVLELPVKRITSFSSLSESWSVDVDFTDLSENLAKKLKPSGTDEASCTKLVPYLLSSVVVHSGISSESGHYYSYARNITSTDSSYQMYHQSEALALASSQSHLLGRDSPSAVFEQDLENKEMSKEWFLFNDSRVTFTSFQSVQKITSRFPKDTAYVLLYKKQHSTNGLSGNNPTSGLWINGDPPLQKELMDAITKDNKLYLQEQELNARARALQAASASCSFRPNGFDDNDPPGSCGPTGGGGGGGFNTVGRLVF
In short: as §1

USP39 = molecular target: T3, USP39 (UniProt Q53GS9)
T3 sequence (whole entry): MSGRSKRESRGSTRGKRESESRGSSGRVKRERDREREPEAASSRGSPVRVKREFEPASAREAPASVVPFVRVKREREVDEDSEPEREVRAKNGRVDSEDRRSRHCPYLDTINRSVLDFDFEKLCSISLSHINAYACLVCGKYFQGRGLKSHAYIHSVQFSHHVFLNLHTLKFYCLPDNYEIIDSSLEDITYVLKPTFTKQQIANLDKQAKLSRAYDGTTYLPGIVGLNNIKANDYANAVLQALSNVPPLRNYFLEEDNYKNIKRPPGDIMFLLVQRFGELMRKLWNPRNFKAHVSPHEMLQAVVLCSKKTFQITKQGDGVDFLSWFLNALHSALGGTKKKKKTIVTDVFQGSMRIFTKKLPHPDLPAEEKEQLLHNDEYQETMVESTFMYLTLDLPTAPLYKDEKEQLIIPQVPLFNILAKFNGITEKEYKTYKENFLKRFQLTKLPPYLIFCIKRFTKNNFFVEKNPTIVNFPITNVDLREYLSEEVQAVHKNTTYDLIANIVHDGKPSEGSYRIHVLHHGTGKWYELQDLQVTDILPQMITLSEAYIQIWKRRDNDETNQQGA
In short: as §1

USP4 = molecular target: T4, USP4 (UniProt Q13107)
T4 sequence (whole entry): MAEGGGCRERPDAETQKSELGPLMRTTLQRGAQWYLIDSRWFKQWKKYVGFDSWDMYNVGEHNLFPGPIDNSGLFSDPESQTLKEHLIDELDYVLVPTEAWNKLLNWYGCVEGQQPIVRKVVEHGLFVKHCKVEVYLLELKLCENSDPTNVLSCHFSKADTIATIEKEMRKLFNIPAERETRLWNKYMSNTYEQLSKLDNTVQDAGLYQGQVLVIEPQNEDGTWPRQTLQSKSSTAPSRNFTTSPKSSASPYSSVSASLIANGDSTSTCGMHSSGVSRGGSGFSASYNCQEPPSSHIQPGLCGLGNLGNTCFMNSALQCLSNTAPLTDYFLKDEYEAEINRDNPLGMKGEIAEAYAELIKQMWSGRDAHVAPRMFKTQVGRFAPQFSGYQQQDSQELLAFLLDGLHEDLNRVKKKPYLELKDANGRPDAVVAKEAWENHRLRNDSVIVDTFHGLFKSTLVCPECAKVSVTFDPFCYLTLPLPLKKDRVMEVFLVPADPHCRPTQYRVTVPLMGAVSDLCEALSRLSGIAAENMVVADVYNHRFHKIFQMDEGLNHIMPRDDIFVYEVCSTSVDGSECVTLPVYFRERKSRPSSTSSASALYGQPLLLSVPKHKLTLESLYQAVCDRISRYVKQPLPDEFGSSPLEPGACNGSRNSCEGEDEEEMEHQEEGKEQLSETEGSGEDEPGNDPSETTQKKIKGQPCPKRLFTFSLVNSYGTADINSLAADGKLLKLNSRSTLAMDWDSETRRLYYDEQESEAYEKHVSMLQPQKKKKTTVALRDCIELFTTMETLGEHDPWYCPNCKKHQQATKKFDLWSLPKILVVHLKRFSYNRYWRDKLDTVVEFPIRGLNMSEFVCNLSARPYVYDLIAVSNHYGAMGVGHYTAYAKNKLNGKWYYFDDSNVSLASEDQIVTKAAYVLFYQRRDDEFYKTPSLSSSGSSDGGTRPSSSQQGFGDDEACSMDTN
In short: as §1

Measured: log2 ratio of Biotin-Ahx-Ub-VS probe labelling

Sequence of USP34 (Q70CQ2 whole entry, the tested form may be a part): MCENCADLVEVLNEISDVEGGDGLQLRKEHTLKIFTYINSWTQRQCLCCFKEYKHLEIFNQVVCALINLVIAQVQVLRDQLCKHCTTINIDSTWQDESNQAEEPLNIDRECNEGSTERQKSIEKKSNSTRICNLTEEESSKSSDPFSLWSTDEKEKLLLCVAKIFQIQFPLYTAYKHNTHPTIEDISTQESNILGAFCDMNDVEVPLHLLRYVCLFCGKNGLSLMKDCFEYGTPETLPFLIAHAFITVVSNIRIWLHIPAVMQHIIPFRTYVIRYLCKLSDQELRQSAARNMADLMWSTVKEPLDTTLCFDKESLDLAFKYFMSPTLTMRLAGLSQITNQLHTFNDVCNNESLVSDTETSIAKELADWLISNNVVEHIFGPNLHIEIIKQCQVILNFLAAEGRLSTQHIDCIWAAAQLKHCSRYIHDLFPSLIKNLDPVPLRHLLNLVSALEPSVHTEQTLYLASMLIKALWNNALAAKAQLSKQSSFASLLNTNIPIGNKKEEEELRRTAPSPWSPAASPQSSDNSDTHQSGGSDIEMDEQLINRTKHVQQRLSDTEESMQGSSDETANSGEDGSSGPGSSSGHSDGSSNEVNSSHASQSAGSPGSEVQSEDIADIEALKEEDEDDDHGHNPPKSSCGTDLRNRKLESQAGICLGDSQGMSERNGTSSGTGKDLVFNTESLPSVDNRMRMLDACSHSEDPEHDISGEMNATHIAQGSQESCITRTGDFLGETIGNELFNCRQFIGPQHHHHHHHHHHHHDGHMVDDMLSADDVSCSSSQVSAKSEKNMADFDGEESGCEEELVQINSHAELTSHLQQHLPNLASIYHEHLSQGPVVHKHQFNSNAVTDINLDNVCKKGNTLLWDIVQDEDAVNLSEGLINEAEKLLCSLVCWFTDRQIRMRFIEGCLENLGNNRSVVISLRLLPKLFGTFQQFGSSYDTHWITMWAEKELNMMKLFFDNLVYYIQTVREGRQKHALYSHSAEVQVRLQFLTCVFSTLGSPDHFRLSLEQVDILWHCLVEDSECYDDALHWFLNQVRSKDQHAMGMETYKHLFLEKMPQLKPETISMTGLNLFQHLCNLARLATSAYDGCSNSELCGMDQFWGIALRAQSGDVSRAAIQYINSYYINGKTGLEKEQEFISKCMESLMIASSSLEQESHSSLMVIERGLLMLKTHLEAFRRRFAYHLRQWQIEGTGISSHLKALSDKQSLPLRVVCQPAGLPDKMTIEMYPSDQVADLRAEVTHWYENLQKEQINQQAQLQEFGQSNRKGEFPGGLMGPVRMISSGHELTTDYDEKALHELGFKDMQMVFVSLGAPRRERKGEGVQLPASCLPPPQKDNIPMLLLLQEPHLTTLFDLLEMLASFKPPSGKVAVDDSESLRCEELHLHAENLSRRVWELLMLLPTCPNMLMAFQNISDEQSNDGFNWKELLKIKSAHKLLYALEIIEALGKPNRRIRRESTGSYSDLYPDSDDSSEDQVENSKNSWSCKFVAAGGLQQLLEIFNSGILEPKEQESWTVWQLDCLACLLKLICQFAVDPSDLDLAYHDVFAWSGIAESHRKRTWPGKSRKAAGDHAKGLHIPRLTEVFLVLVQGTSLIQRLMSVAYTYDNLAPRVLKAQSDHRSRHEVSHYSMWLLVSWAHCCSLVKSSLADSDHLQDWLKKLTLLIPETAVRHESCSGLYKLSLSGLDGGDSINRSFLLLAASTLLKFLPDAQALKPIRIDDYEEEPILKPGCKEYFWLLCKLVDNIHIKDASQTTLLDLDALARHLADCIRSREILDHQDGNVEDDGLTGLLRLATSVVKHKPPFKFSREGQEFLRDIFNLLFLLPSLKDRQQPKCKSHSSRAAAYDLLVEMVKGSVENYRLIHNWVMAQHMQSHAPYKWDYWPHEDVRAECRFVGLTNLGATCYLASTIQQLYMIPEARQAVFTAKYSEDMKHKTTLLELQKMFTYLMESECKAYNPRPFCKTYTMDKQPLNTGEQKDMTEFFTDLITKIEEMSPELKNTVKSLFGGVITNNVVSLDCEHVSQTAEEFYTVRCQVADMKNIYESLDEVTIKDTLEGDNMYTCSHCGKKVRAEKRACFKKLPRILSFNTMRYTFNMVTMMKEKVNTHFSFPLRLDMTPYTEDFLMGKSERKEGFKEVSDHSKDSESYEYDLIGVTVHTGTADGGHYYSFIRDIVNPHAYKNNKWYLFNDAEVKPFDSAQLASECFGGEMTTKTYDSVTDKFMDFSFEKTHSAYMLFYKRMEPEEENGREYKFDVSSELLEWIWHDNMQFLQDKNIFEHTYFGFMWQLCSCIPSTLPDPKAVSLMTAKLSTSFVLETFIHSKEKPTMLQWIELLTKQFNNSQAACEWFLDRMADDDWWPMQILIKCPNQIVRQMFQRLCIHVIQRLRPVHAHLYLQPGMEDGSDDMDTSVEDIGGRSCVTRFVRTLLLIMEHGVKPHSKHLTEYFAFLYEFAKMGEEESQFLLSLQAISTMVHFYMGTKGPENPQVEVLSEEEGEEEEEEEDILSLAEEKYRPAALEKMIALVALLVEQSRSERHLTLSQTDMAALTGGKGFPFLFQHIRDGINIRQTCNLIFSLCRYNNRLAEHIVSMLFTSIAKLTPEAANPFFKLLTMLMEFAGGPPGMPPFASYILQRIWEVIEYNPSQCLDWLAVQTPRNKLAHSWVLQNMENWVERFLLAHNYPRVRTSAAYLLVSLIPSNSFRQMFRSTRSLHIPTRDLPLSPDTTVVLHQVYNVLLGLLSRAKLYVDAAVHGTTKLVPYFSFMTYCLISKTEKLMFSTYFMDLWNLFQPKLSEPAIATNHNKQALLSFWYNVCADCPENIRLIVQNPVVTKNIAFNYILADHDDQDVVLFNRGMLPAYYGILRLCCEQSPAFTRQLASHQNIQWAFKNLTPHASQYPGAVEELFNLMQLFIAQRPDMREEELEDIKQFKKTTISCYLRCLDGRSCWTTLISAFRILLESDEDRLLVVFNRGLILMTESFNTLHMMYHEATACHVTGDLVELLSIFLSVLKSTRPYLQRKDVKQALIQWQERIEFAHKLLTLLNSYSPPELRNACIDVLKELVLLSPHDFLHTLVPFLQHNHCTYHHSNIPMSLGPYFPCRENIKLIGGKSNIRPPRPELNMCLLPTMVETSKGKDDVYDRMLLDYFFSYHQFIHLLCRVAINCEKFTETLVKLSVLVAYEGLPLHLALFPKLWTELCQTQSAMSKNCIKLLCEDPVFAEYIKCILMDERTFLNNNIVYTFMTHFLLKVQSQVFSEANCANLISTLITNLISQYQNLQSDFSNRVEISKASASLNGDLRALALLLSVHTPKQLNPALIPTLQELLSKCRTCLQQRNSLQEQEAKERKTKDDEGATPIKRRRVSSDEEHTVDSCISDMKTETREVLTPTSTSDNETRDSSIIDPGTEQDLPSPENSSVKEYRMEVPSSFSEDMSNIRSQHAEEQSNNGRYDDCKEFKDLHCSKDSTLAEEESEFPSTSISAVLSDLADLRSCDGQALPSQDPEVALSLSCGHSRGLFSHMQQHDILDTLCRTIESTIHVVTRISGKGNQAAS

O=C(CCl)N1CCOCC1C1CC1 (stereo not given)
inactive: USP34 0.0844 | USP36 -0.0397 | USP38 0.0391 | USP39 0.265 | USP4 -0.101

Source: the supplement of paper PMC11732987, “Enantioselective OTUD7B fragment discovery through chemoproteomics screening and high-throughput optimisation” (Communications Chemistry, 2025)
